Pf growth 96h = P. falciparum growth inhibition at 96 hour, primary screen for plastid delayed-death inhibitors; P. falciparum luciferase reporter growth, 96 h; 320,000 tested, 6.9% active; Potency, µM (top dose mostly 28.7 µM), usual class: inhibitors; AID 504834
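Cell-based qHTS: luciferase-tagged P. falciparum in erythrocytes (2% hematocrit, 0.05% parasitemia final) incubated with compounds for 96 hours, 37 C, 5% CO2; luciferase detection reagent then added and luminescence measured.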
Giardia FBPA inh = blocks Giardia fructose-bisphosphate aldolase activity; A8B2U2; purified Giardia FBPA; Potency, µM (series often up to 59.6 µM), actives largely listed as inhibitors; 290,000 tested, 0.71% active; AID 2451; also: nearly all actives have a fitted effect of over 55% in size
Target sequence (A8B2U2 whole entry, looked up): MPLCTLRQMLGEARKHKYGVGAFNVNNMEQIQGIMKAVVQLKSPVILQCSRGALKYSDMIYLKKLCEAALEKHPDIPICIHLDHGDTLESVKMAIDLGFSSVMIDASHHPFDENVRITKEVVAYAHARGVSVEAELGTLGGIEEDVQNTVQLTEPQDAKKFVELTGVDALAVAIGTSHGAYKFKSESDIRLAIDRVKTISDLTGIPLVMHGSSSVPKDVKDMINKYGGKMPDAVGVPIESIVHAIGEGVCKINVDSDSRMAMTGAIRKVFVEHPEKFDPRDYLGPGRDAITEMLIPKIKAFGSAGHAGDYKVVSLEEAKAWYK
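40 nM FBPA preincubated 10 min at RT with compound (up to 57.5 uM final), then substrate plus GAPDH/TPI/NAD/arsenate coupling and diaphorase/resazurin added. Fluorescence read after 20 min at RT, 525/598 nm.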
HCMV antiviral = inhibitors of human cytomegalovirus; AID 1259415; activity change, negative = inhibition, % at 57.5 µM; HFF cells, HCMV-luciferase reporter, 72 h; active compounds read low; 410,000 tested, 4.5% active; in the data active = activity change below about -60%; inconclusive = no clear call, values can overlap the other calls; inactive = above about -39%
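After 16 h attachment at 37C, HFF cells received test compound and HCMV-luciferase (1 PFU/cell); reporter luminescence read 72 h later, data normalized against buffer-only and known inhibitor Salinomycin.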
Pf growth 48h = P. falciparum growth inhibition at 48 hours (one generation). P. falciparum luciferase growth in erythrocytes, 48 h. Potency, µM (highest dose often 28.7 µM), usual class: inhibitors. 310,000 tested, 5.9% active. AID 504832
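First compound was added to culture medium, then infected red cells at 0.1% parasitemia and 2% hematocrit (final). After incubation at 37 C under 5% CO2, luciferase detection reagent was dispensed and light output recorded.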
Sm TGR block = S. mansoni TGR enzyme inhibition. Q962Y6. purified TGR, DTNB reduction, TNB absorbance 405 nm. Potency, µM (highest dose often 114 µM), usual class: inhibitors. 360,000 tested, 3% active. AID 485364; also: nearly all actives have a fitted effect of over 60% in size
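Kinetic colorimetric format: TGR-catalysed, NADPH-driven DTNB reduction monitored via TNB absorbance. Enzyme dispensed at 20 nM; compound exposure 15 min at room temperature before reaction start.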
Hits are given with their value; n = inactive; u = inconclusive; x = no result shown; [ ] = dose if it differs, or a comment. An excerpt weighted towards active compounds, which were near 14% of everything screened. Unless noted, calls follow the shape of the dose curve; as a rule, active = well fitted curve in the direction sought with a large enough effect; inconclusive = small, poorly fitted or top-dose-only effect, or another doubt; inactive = no such curve, though single readings can be large; an effect the other way counts as inactive or inconclusive.

SMILES	Pf growth 96h	Giardia FBPA inh	HCMV antiviral	Pf growth 48h	Sm TGR block
CCOc1ccc(S(=O)(=O)N2CCN(C(=O)c3cc(C4CC4)nn3-c3ccccc3)CC2)cc1	u	x	n	4.65µM	n
Fc1ccc(NC(=S)N2CCCN(c3ccc(C(F)(F)F)cn3)CC2)c(F)c1	u	n	-79.8	10.4µM	n
O=C(c1cccc(F)c1)N1CCCC(C(=O)N2CCCCC2)C1 (centres undefined)	u	x	n	n	n
CC(=O)[C@H]1[C@H]([C@H](O)[C@H](O)CO)O[C@](O)(C(=O)O)C[C@@H]1O	n	x	n	n	12.6µM
NC(=S)C1COc2ccccc2O1 (centres undefined)	n	n	n	n	n
C=CCN1C(=O)C(CC(=O)NCC)SC1=Nc1ccccc1OC (centres undefined)	n	n	n	n	n
COc1ccc(NS(=O)(=O)c2cc3c(cc2C)N(C(C)=O)CCO3)cc1OC	n	n	n	n	n
CC(C)C(c1nnnn1Cc1ccco1)N1CCN(c2cccc(Cl)c2)CC1 (centres undefined)	n	n	n	n	n
COC(=O)c1ccc(NC(=O)c2c(Br)cnn2C)cc1	u	n	u	n[0.00184 µM]	14.1µM
O=Nc1c(O)n(Cc2c(Cl)cccc2Cl)c2ccccc12	u	n	-79.4	u	n
COC(=O)c1c(NC(NC(=O)c2ccccc2)(C(F)(F)F)C(F)(F)F)sc2c1CCN(C)C2	2.33µM	n	n	8.28µM	n
CCOc1ccc(CCNC(=O)CS(=O)Cc2nc(-c3ccc(OC)c(OC)c3)oc2C)cc1OCC (centres undefined)	n	x	n	u	50µM
FC(F)(F)c1cc(-c2ccccc2)nc(NC2CCCC2)n1	n	n	n	x	n
Cc1ccc(-n2ncc(C(=O)NCc3ccccc3)c2C2CCN(C(=O)OC(C)(C)C)CC2)cc1	x	x	n	x	n
CCc1cccc(CC)c1N1C(=O)COCC1=O	x	x	-62	x	x
CCN1CCn2c3c(c4cc(C)ccc42)CCCC31 (centres undefined)	n	n	n	8.28µM	n
O=C(NC(=S)Nc1ccc(N2CCOCC2)cc1)c1cccc(Cl)c1	n	n	n	n	22µM
O=C(CCn1c(=O)c2ccccc2n(Cc2cccc(F)c2)c1=O)NCc1ccc2c(c1)OCO2	x	x	n	x	n
O=C(Nc1ccc2c(c1)OCO2)c1cc(C2CCCN(C(=O)CCc3ccccc3)C2)on1 (centres undefined)	x	x	n	x	x
O=C(c1ccc2c(c1)N(Cc1cccc(F)c1)C(=O)c1ccccc1S2)N1CCC2(CC1)OCCO2	x	x	n	x	n
CCN(CC)CCN(Cc1cc2cc3c(cc2[nH]c1=O)OCCO3)C(=S)NCCOC	x	x	n	x	x
Cc1ccc(NC(=O)COc2ccccc2CNC(C)(C)CC(C)(C)C)cc1	x	n	-64.7	7.38µM	n
CCn1cc(C(=O)O)c(=O)c2cc(F)c(N3CCN(C(=S)NC(=O)c4ccc(F)cc4)CC3)cc21	u	u	n	u	n
Cc1ccc(C)c(S(=O)(=O)N2CCN(C(=O)[C@H](C)N3C(=O)C4CC=CCC4C3=O)CC2)c1 (some centres undefined)	u	x	n	u	n
CC(=O)NC12CC3CC(C1)CC(C(=O)OCC(=O)Nc1ncc(Cl)cc1Cl)(C3)C2	12µM	n	n	u	u
SMILES	Pf growth 96h	Giardia FBPA inh	HCMV antiviral	Pf growth 48h	Sm TGR block
CCN1/C(=C/c2ccc3cc(C)ccc3[n+]2CC)Sc2cc(C)c(C)cc21	n	n	-100	2.1µM	n
COCCCNC(=O)CSc1nc2cc3c(cc2c(=O)n1CCCCCC(=O)NCc1ccc(OC)cc1)OCO3	x	x	n	x	n
CCC1=C(OC(=O)N(CC)CC)N2C(=O)OC(=NCC(=O)OC)[C@]2(Cc2ccccc2)[C@H]2C1=CC[C@H]1C(=O)NC(=O)[C@H]12	u	n	n	u	n
CCCCC1=CC2=CC(=O)C(C)(OC(=O)CC)C(=O)C2=CN1CCc1c[nH]c2ccccc12 (centres undefined)	10µM	u	n	8.3µM	45µM
NS(=O)(=O)c1cccc(NC(=O)CSc2nn(-c3ccccc3)c(=S)s2)c1	1.2µM	n	n	1.9µM	n
NS(=O)(=O)c1ccc(N/N=C/c2ccc(C(=O)O)cc2)c([N+](=O)[O-])c1	n	n	n	n	n
Cc1nc2ccc(NC(=O)c3ccc(Cl)c(S(=O)(=O)N(C)c4ccccc4)c3)cc2s1	u	n	-101	n	n
CC1=C(C(=O)N(C)C)CC(CC(=O)NC2CC2)C(=O)N1Cc1ccccc1 (centres undefined)	x	x	n	x	x
CCc1cccc(CC)c1NC(=O)C(NS(=O)(=O)c1cccs1)c1ccccc1 (centres undefined)	n	n	n	u	n
CC(C)NC(=O)CSc1c2c(nc3ccccc13)CCCC2	n	n	-71.8	n	n

Screening data deposited in PubChem by National Center for Advancing Translational Sciences (NCATS).
